Measured values reported in PubChem BioAssay (NCATS).
Where “and” joins values, the source holds several entries; their conditions need not be identical. Equal entries are not always repeated. Records with an inconclusive call do not appear. Entries that show only a call come without a potency. Values without a mark were called inactive. Calls of active or inactive are those of the source. Calls come from the whole dose curve; as a rule, active = well fitted curve in the direction sought with a large enough effect; inconclusive = small, poorly fitted or top-dose-only effect, or another doubt; inactive = no such curve, though single readings can be large; an effect the other way counts as inactive or inconclusive.

Columns and labels:
[1] = Viability qHTS for spleen associated tyrosine kinase inhibitor (SYKi) naive MV4-11 cells (AID 1963823); note: nearly all actives have a fitted effect of over 40% in size; note: potency is the fitted concentration of half-maximal effect
How it was run: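 Luminescence from CellTiter-Glo, developed 10 min at room temperature, gave viability of MV4-11 cells never exposed to SYK inhibitor. Cells (500/well) had been incubated with compounds for 72 hr under standard culture conditions.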

[2] = Cellular viability qHTS for adrenocortical cancer (ACC) cell line SW-13 (AID 1963989); conditions: SW-13 ACC cells viability, CellTiter-Glo, 48 h; activity (max response): hits give low values;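 note: cells grown in serum-free medium with ITS supplement; nearly all actives have a fitted effect of over 65% in size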
How it was run: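 IC50 and maximal-response values come from four-parameter logistic fits of titration data. SW-13 cells in serum-free medium received compounds (up to 46 uM final) for 48 h before CellTiter-Glo luminescence.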

[3] = Cellular viability qHTS for adrenocortical cancer (ACC) cell line NCI-H295R (AID 1963990); note: nearly all actives have a fitted effect of over 60% in size; note: potency is the fitted concentration of half-maximal effect
How it was run: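 Adrenocortical carcinoma cells, suspended at 300 000 cells/mL in serum-free DMEM plus ITS, rested overnight before pin transfer of compound. After two days' incubation, ATP-dependent luminescence was recorded and curve-fitted.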

[4] = Viability qHTS for spleen associated tyrosine kinase inhibitor (SYKi) drug resistant MV4-11 cells (AID 1963824); note: nearly all actives have a fitted effect of over 35% in size; note: potency is the fitted concentration of half-maximal effect
How it was run: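 SYK inhibitor-resistant MV4-11 AML cells, 500 per well, added to predispensed compounds and incubated 72 hr at 37 C, 5% CO2. Viability measured by CellTiter-Glo luminescence after 10 min at room temperature.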

## COc1ccccc1N1CCN(CCCCNC(=O)c2ccc(-c3ccc(C(C)=O)cc3)cc2)CC1
[1]
  Potency: inactive
[2]
  activity (max response): -20.9%
[3]
  Potency: inactive

## CC(=O)OCC(=O)[C@@]1(O)CC[C@H]2[C@@H]3CCC4=CC(=O)C=C[C@]4(C)[C@H]3[C@@H](O)C[C@@]21C
[1]
  Potency: inactive
[2]
  activity (max response): 1.48% and -12.4%
[3]
  Potency: inactive

## Cc1ccc(/C=N/n2c(-c3ccccc3)csc2=S)cc1
[1]
  Potency: inactive
[2]
  activity (max response): 8.75%
[3]
  Potency: inactive

## Cc1ccc(S(=O)(=O)NC(=O)NC2CCCCCCC2)cc1
[1]
  Potency: inactive
[2]
  activity (max response): 11.9%
[3]
  Potency: inactive

## C1CCN2C[C@@H]3C[C@@H](CN4CCCC[C@@H]34)[C@H]2C1
[1]
  Potency: inactive
[2]
  activity (max response): -0.968%
[3]
  Potency: inactive

## CN1CCC[C@@H]1Cc1c[nH]c2ccc(CCS(=O)(=O)c3ccccc3)cc12
[1]
  Potency: inactive
[2]
  activity (max response): -0.887%
[3]
  Potency: inactive

## Cc1ncc(CSSCc2cnc(C)c(O)c2CO)c(CO)c1O
[1]
  Potency: inactive
[2]
  activity (max response): 9.04%
[3]
  Potency: inactive

## NC(=O)c1ncn([C@@H]2O[C@H](CO)[C@@H](O)[C@H]2O)c1O
[1]
  Potency: inactive
[2]
  activity (max response): 14.2% and 14.7% and 8.98%
[3]
  Potency: inactive

## OC(c1ccc(-c2ccc(CN3CCN(Cc4ccncc4)CC3)cc2)c(F)c1)(C(F)(F)F)C(F)(F)F
[1]
  Potency: 4.17 µM (active)
[3]
  Potency: inactive

## c1ccc(CNCc2ccc(CN3CCCNCCNCCCNCC3)cc2)nc1
[1]
  Potency: inactive
[3]
  Potency: inactive

## COc1cc(NS(=O)(=O)c2ccc(N)cc2)nc(C)n1
[1]
  Potency: inactive
[3]
  Potency: inactive

## NS(=O)(=O)OC[C@@H]1C[C@@H](n2ccc3c(N[C@H]4CCc5ccccc54)ncnc32)C[C@@H]1O
[1]
  Potency: 103 nM (active) and 164 nM (active)
[3]
  Potency: 0.708 µM (active)

## C#C[C@]1(OC(C)=O)CC[C@H]2[C@@H]3CCC4=C/C(=N/O)CC[C@@H]4[C@H]3CC[C@@]21CC
[1]
  Potency: 26.6 µM (active)
[3]
  Potency: 20.6 µM (active)

## O=C1OC2(c3ccccc31)c1cc(I)c(O)c(I)c1Oc1c2cc(I)c(O)c1I
[1]
  Potency: inactive
[3]
  Potency: inactive

## Cc1c(CN(C)C(=O)/C=C/c2cnc3c(c2)CCC(=O)N3)oc2ccccc12
[4]
  Potency: inactive

## N#Cc1ccc(O[C@@H]2c3ccccc3C[C@H]2N2CCC[C@@H](N)C2)c(Cl)c1
[4]
  Potency: 16.4 µM (active)

## CC(C)C(C)C(O)C1CC23CC(=O)C4(O)C(=C2CCC3C1C)C=CC1(O)CC(O)CCC14C (centres undefined)
[4]
  Potency: 7.09 µM (active)

## Cn1cc(S(=O)(=O)c2ccc(Cl)cc2)c2cccc(N3CCNCC3)c21
[4]
  Potency: 13 µM (active)

## O=C(O)c1ccc(-n2nc(-c3ccccc3O)nc2-c2ccccc2O)cc1
[1]
  Potency: 16.8 µM (active)
[3]
  Potency: 31.6 µM (active)

## C=C1C2=CC(O)C(C)C1(C)CC/C(C)=C/CCC1(C)OC1C2=O (centres undefined)
[4]
  Potency: 10.1 µM (active)

## Cc1c(-c2ccc(-c3ccccc3F)cc2)nc2ccc(F)cc2c1C(=O)O
[1]
  Potency: 0.148 µM (active)
[3]
  Potency: inactive

## CCN(Cc1cc(Nc2nc(C)cn3c(-c4cn[nH]c4)cnc23)sn1)C(C)(C)CO
[4]
  Potency: 0.0082 µM (active)

## CN[C@@H]1[C@H](O[C@H]2[C@H](O[C@@H]3[C@@H](O)[C@H](O)[C@@H](N=C(N)N)[C@H](O)[C@H]3N=C(N)N)O[C@@H](C)[C@]2(O)CO)O[C@@H](CO)[C@H](O)[C@H]1O
[4]
  Potency: inactive

## Cc1nc2ccc(-n3ncc(C(=O)c4cc5ccccc5[nH]4)c3N)cc2[nH]1
[1]
  Potency: 2.59 µM (active)
[3]
  Potency: inactive

## C[C@H]1CC[C@@]2(OC1)O[C@H]1CC3C4CC[C@H]5C[C@@H](O)CC[C@]5(C)C4CC(=O)[C@]3(C)[C@H]1[C@@H]2C (some centres undefined)
[4]
  Potency: inactive

## CC(C)S(=O)(=O)Nc1ccc(F)c(C(=O)c2c[nH]c3ncc(-c4cccnc4)cc23)c1F
[4]
  Potency: 2.91 µM (active)

## CC(C)(C[C@@](O)(Cc1cc2ccncc2[nH]1)C(F)(F)F)c1cc(F)ccc1O
[4]
  Potency: 2.31 µM (active)

## COC(=O)C1=C(C)NC(C)=C(C(=O)OCC(C)C)C1c1ccccc1[N+](=O)[O-] (centres undefined)
[1]
  Potency: 10.6 µM (active)
[3]
  Potency: 16.4 µM (active)

## COc1ccc(CCO[C@@H]2O[C@H](CO[C@@H]3OC[C@H](O)[C@H](O)[C@H]3O)[C@@H](O)[C@H](O)[C@H]2O)cc1
[4]
  Potency: inactive

## Oc1ccc(CCNCCCCCCNCCc2ccccc2)cc1O
[1]
  Potency: 26.6 µM (active)
[3]
  Potency: 16.4 µM (active)

## CC(C)(C)c1nnc(NS(=O)(=O)c2ccc(N)cc2)s1
[1]
  Potency: inactive
[3]
  Potency: inactive
